According to PubChem BioAssay:
A number with no mark means an inactive call. For some of these results: Measured potencies and affinities stand elsewhere. The source made the active and inactive calls. Unless noted, no rule for the calls is given here.

Legend:
[1] = antimalarial activity against Dd2 strain (AID 2302;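 active = growth inhibition above 50% at the single 2 µM test dose, taken to imply half-maximal potency below 2 µM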;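 also: 0% = DMSO untreated growth and 100% = chloroquine plus artemisinin killed control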); settings: P. falciparum Dd2 in RBCs, LDH growth readout, 72 h; at 2 µM; active compounds read high
[2] = human hepatoma cell viability loss – ATP luminescence, cytotoxicity control for P. falciparum antimalarial project, primary screen (AID 2303;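 active = inhibition above 50%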;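 also: 0% = DMSO wells and 100% = digitonin-killed cells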); settings: HepG2 viability, 24-48 h, at 10 µM, active compounds read high
[3] = target: L-lactate dehydrogenase (Plasmodium falciparum (isolate CDC / Honduras)) (UniProt Q27743); assay: PfLDH activity inhibition – cell lysate, 3D7 strain, counter-screen for P. falciparum growth inhibition project (AID 2304);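 also: 0% = vehicle and 100% = reference inhibitor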; settings: P. falciparum 3D7 crude extract, LDH APAD/NBT absorbance; at 2 µM; active compounds read high
L-lactate dehydrogenase (Plasmodium falciparum (isolate CDC / Honduras)), sequence (Q27743 whole entry, looked up): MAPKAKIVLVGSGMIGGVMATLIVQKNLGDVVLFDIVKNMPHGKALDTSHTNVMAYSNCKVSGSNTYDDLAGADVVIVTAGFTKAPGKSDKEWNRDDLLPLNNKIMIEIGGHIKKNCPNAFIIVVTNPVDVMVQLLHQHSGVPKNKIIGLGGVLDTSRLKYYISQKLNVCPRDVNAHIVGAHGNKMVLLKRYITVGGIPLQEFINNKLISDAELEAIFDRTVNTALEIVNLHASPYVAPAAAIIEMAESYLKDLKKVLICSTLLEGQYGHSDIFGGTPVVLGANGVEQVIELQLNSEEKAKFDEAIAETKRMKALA

[4] = inhibition of 3D7 malaria parasite growth – strain 3D7 (AID 2306);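 also: 0% = DMSO wells and 100% = chloroquine plus artemisinin control wells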; settings: P. falciparum 3D7 erythrocytic growth, LDH absorbance, 72 h; at 2 µM; active compounds read high
[5] = target: Calcium-dependent protein kinase 1 (Plasmodium falciparum (isolate 3D7)) (UniProt P62344); assay: PfCDPK1 kinase inhibitors, biochemical, TCAMS library (AID 1159585; cut-off not given, nearly all actives have IC50 up to about 0.98 µM;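 also: inhibitors leave more ATP so luminescence rises with inhibition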); settings: recombinant PfCDPK1, Kinase-Glo ATP depletion luminescence
Calcium-dependent protein kinase 1 (Plasmodium falciparum (isolate 3D7)), sequence (P62344 whole entry, looked up): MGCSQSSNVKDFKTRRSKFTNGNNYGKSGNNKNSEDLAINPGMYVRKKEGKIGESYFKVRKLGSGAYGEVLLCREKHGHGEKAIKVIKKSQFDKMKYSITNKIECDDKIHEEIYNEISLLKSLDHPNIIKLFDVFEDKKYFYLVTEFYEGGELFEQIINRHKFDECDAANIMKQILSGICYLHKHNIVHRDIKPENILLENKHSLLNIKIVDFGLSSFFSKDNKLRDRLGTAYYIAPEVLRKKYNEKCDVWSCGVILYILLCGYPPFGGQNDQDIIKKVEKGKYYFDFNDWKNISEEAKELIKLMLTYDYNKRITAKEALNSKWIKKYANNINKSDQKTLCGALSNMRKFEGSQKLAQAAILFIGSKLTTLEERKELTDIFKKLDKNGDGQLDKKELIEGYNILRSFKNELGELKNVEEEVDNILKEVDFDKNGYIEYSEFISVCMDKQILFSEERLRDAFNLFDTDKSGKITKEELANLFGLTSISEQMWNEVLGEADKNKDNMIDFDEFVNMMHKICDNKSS

[6] = target: Plasmodium falciparum protein kinase 6 (PK6, PF3D7_1337100) (UniProt Q8IDW1); assay: PfPK6 kinase inhibitors, biochemical, TCAMS library (AID 1159586); settings: recombinant PfPK6, Kinase-Glo ATP depletion luminescence
Plasmodium falciparum protein kinase 6 (PK6, PF3D7_1337100), sequence (Q8IDW1 1-305): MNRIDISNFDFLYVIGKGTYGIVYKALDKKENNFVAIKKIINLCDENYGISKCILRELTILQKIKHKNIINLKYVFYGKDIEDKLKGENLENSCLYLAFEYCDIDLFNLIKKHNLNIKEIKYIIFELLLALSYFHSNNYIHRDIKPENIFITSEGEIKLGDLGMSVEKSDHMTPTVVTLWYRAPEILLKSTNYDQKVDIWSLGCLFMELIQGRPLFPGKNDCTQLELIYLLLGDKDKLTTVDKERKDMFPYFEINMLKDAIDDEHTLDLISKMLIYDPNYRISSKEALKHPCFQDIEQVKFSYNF

[7] = target: Protein kinase 7 (PK7), Plasmodium falciparum 3D7 (PF3D7_0213400) (UniProt Q7YTF7); assay: inhibition of Plasmodium PK7 catalytic activity – biochemical, TCAMS antimalarial set, Kinase-Glo luminescence (AID 1159587); settings: recombinant PfPK7, Kinase-Glo ATP depletion luminescence
Protein kinase 7 (PK7), Plasmodium falciparum 3D7 (PF3D7_0213400), sequence (Q7YTF7 1-343): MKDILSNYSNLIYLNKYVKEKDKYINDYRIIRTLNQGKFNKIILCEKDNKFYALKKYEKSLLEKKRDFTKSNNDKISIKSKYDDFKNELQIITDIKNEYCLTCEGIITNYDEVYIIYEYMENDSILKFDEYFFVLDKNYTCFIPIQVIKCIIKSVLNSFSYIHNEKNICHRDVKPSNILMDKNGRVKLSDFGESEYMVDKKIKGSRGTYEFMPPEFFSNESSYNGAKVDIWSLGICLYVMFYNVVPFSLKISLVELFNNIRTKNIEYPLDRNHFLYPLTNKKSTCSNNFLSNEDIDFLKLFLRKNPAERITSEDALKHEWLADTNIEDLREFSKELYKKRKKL

[8] = target: Calcium-dependent protein kinase 4 (Plasmodium falciparum (isolate 3D7)) (UniProt Q8IBS5); assay: PfCDPK4 kinase inhibitors, biochemical, TCAMS library (AID 1159588; cut-off not given, nearly all actives have IC50 up to about 0.91 µM); settings: recombinant PfCDPK4, Kinase-Glo ATP depletion luminescence
Calcium-dependent protein kinase 4 (Plasmodium falciparum (isolate 3D7)), sequence (Q8IBS5 whole entry, looked up): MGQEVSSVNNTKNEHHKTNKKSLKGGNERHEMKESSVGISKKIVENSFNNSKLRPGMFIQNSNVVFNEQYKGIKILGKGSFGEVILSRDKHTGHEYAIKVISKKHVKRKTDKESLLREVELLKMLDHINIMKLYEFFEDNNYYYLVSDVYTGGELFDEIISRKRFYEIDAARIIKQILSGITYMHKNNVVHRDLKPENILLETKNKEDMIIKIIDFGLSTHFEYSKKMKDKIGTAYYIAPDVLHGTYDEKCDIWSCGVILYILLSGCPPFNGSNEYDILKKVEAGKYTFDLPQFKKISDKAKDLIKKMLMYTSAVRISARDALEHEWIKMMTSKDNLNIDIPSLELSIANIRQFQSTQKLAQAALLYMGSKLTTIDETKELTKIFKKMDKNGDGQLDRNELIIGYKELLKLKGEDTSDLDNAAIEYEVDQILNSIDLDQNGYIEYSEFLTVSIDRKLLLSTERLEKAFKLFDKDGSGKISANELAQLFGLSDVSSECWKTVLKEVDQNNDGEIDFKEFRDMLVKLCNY

| Compound | growth inhibition [1] | inhibition [2] | inhibition [3] [%] | growth inhibition [4] | outcome [5] | outcome [6] | outcome [7] | outcome [8] |
| --- | --- | --- | --- | --- | --- | --- | --- | --- |
| CCN(CC)CCNc1nc(C=Cc2ccc(Cl)cc2)nc2cc3ccccc3cc12 | 99% (active) | 83% (active) | -3 | 100% (active) | inactive | inactive | inactive | inactive |
| CC(C)(C)SCC(O)Cn1c2ccc(Br)cc2c2cc(Br)ccc21 (stereo not drawn) | 79% (active) | 4% | 1 | 87% (active) | inactive | inactive | inactive | inactive |
| Cc1cccc2[nH]c(-c3ccc(-c4cccc(NC(=O)Nc5ccsc5)c4)cc3)nc12 | 24% | 24% | 8 | 101% (active) | inactive | inactive | inactive | inactive |
| CCn1ccc2c(N3CCCCS3(=O)=O)cc(C(=O)N[C@@H](Cc3ccccc3)[C@H](O)CNC3CCCCC3)cc21 | 98% (active) | 1% | 1 | 98% (active) | inactive | inactive | inactive | inactive |
| CC1(C)N=C(N)N=C(N)N1OCc1nc(N)nc(Nc2ccccc2)n1 | -4% | 3% | -2 | 98% (active) | inactive | inactive | inactive | inactive |
| CCNC(=O)NC1CCN(Cc2c(-c3cccs3)nc3ccccc3c2C(=O)N[C@@H](C)C2CCCCC2)CC1 | 96% (active) | -1% | -2 | 95% (active) | inactive | inactive | inactive | inactive |
| Oc1ccccc1CCNCC1CCc2ccccc2C1 (stereo not drawn) | 98% (active) | 37% | 0 | 98% (active) | inactive | inactive | inactive | inactive |
| Cc1cc(OCc2ccccc2)c(OCc2ccccc2)cc1C(O)CN(C)Cc1ccccc1 (stereo not drawn) | 87% (active) | 14% | -2 | 96% (active) | inactive | inactive | inactive | inactive |
| O=[N+]([O-])c1ccc2nc(Nc3ccc(Cl)c(Cl)c3)c(Nc3ccc(Cl)c(Cl)c3)nc2c1 | 99% (active) | 1% | 3 | 101% (active) | inactive | inactive | inactive | inactive |
| CON=C1CCC(Cn2ccnc2)(c2ccc(Cl)cc2Cl)CC1 (stereo not drawn) | 56% (active) | 7% | -5 | 100% (active) | inactive | inactive | inactive | inactive |
| Cc1cccc2[nH]c(-c3ccc(-c4cccc(CNCCCNS(C)(=O)=O)c4)s3)nc12 | 19% | 20% | 2 | 99% (active) | inactive | inactive | inactive | inactive |
| Cc1oc(-c2cccc(Oc3ccccc3)c2)nc1CN(Cc1cnn(C)c1)C(C)C | 61% (active) | 22% | 2 | 89% (active) | inactive | inactive | inactive | inactive |
| CC1(C)N=C(N)N=C(N)N1OCCSCc1cc(Cl)sc1Cl | 72% (active) | 70% (active) | -2 | 93% (active) | inactive | inactive | inactive | inactive |
| CN1CCN(c2ccnc3ccc(NC(=O)Nc4ccc(-c5ccncc5)c5ccccc45)cc23)CC1 | 84% (active) | 76% (active) | -4 | 101% (active) | inactive | inactive | inactive | inactive |
| Cc1ccc(Cn2nc(N3CCNCC3)ccc2=O)cc1NC(=O)Nc1ccc(-c2ccccc2)cc1 | 20% | 46% | -1 | 94% (active) | inactive | inactive | inactive | inactive |
| COc1ccc(Cn2c(Nc3cccc(C(F)(F)F)c3)nc3cc(C(=O)NC4CC4)cnc32)cc1Cl | 96% (active) | -2% | -3 | 94% (active) | inactive | inactive | inactive | inactive |
| CCC(ON1C(N)=NC(N)=NC1(C)C)c1ccccc1 (stereo not drawn) | -5% | 61% (active) | -4 | 96% (active) | inactive | inactive | inactive | inactive |
| O=C(Cn1c2ccccc2c(=O)c2ccc(Cl)cc21)Nc1ccc(C(F)(F)F)cc1 | 100% (active) | 30% | -3 | 99% (active) | inactive | inactive | inactive | inactive |
| O=C(O)c1ccc2c(c1)N(C(=O)CNCc1ccc(F)cc1)CC(=O)N2CCCc1ccccc1 | -2% | 1% | 2 | 95% (active) | inactive | inactive | inactive | inactive |
| CCCCc1ccc(-c2nc(NC(=O)Nc3nc(-c4ccccc4)[nH]c3C(=O)OCC)c(C(=O)OCC)[nH]2)cc1 | 26% | 0% | -4 | 95% (active) | inactive | inactive | inactive | inactive |
| Fc1cc(Cl)ccc1Nc1ccnc2cc(-c3ccc(CN4CCOCC4)o3)ccc12 | 98% (active) | 33% | 0 | 99% (active) | inactive | inactive | inactive | inactive |

| Compound | growth inhibition [1] | inhibition [2] | inhibition [3] [%] | growth inhibition [4] | outcome [5] | outcome [6] | outcome [7] | outcome [8] |
| --- | --- | --- | --- | --- | --- | --- | --- | --- |
| COc1cc2c(c(Cl)c1OC)CCN(Cc1ccccc1)CC2c1ccc(C(N)=O)cc1 (stereo not drawn) | 60% (active) | 7% | -5 | 97% (active) | inactive | inactive | inactive | inactive |
| Cc1cc(N2CCCC2)nc(Nc2ccc(NC(=O)C(C)C)cc2)n1 | 36% | 40% | 2 | 97% (active) | inactive | inactive | inactive | inactive |
| Cc1cccn2c(=O)c3cc(C(=O)NC(C)c4ccccc4)c(=N)n(CCN4CCOCC4)c3nc12 (stereo not drawn) | 5% | 6% | 4 | 101% (active) | inactive | inactive | inactive | inactive |
| O=C(N[C@@H](Cc1ccccc1)C(=O)NCc1cccc(C(F)(F)F)c1)c1ccc(O)c(-c2ccc(Cl)c(Cl)c2)c1 | 97% (active) | -13% | -1 | 96% (active) | inactive | inactive | inactive | inactive |
| O=C(/C=C/c1ccc(Cl)cc1Cl)NCCCCCN1CCC(c2c[nH]c3ccccc23)CC1 | 9% | 95% (active) | 1 | 99% (active) | inactive | inactive | inactive | inactive |
| CCc1cn(C)c2c(N3CCCC3=O)cc(C(=O)N[C@@H](Cc3ccccc3)[C@H](O)CNC(C)(C)CCCC(C)C)cc12 | 98% (active) | 15% | -4 | 97% (active) | inactive | inactive | inactive | inactive |
| CSc1nc2nc(C)c(Cc3cccc(F)c3)c(C)n2n1 | 45% | 3% | 0 | 87% (active) | inactive | inactive | inactive | inactive |
| O=C(Nc1ccc(OC2CCN(Cc3ccc(F)cc3)C2)c(Cl)c1)c1ccsc1 (stereo not drawn) | 95% (active) | 26% | -3 | 98% (active) | inactive | inactive | inactive | inactive |
| CN(C)[C@@H]1C(=O)C(C(N)=O)=C(O)[C@@]2(O)C(=O)C3=C(O)c4c(O)ccc(C#Cc5ccccn5)c4C[C@H]3C[C@@H]12 | 75% (active) | 17% | -6 | 92% (active) | inactive | inactive | inactive | inactive |
| COc1cc(-c2cc(-c3ccc(S(C)(=O)=O)cc3)cnc2N)ccc1O | 97% (active) | 37% | -2 | 97% (active) | inactive | inactive | inactive | inactive |
| CC(CCc1ccccc1)NCC(O)c1cccc(C(F)(F)F)c1 (stereo not drawn) | 98% (active) | 18% | 4 | 99% (active) | inactive | inactive | inactive | inactive |
| COc1ccc(-c2cc(NCc3ccc(-n4ccnc4)cc3)nc(Nc3ccccc3)n2)cc1 | 79% (active) | 8% | 0 | 101% (active) | inactive | inactive | inactive | inactive |
| O=C(/C=C/c1ccc(Cl)c(Cl)c1)NCCCCCCN1CCCN(C(=O)Nc2ccc(Cl)c(C(F)(F)F)c2)CC1 | 24% | 25% | -4 | 101% (active) | inactive | inactive | inactive | inactive |
| O=C(COc1ccc(Cl)c(Cl)c1)NCCCCCN1CCCN(C(=O)Nc2cc(Cl)cc(Cl)c2)CC1 | 1% | 44% | -5 | 89% (active) | inactive | inactive | inactive | inactive |
| O=C(Nc1cccc(N2CCC(NCCCn3ccnc3)CC2)c1)c1cccc(C(F)(F)F)c1 | 2% | 8% | 3 | 101% (active) | inactive | inactive | inactive | inactive |
| Cc1cc(OCC2CCN(c3ncc(C(=O)NC4CC4)cc3Cl)CC2)ccc1F | 96% (active) | 16% | 5 | 96% (active) | inactive | inactive | inactive | inactive |
| CCOC(=O)C(NC(=O)c1ccc([N+](=O)[O-])o1)C(C)C (stereo not drawn) | 8% | -3% | 0 | 87% (active) | inactive | inactive | inactive | inactive |
| OC(c1n[nH]c(=S)n1-c1ccccc1)C(O)c1n[nH]c(=S)n1-c1ccccc1 (stereo not drawn) | 89% (active) | 18% | 4 | 92% (active) | inactive | inactive | inactive | inactive |
| O=C1NC(=S)NC1=CC=Cc1ccc([N+](=O)[O-])o1 | 30% | 7% | 2 | 82% (active) | inactive | inactive | inactive | inactive |
| O=C(NCCCCN1CCC(c2ccc3ccccc3c2O)CC1)c1ccc(-c2ccc(Cl)cc2)cc1 | 99% (active) | 84% (active) | -2 | 101% (active) | inactive | inactive | inactive | inactive |
